# Source: the supplement of paper PMC10849652
# Of roughly 7,900 targets only a part is listed; those with a hit were picked by preference. About 0.6% of all pairs of compound and target were hits. Unmarked numbers belong to inactive results.
# Compound: CC(=O)c1cnc2ccc(-c3cc(Cl)c(O)c(Cl)c3)nc2c1N[C@H]1CC[C@H](CN(C)C)CC1
# Assay: log2 fold change, soluble protein after heating vs DMSO (PISA); higher = thermal stabilisation; K562 cells, 10 uM, 30 min; active = over 0.2 and 3.5 SD of the protein, either way, in both replicates (recomputed)
# Outline: (§1)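 K562 cells at 2×10^6 cells/mL were treated with 10 μM compound for 30 min. Aliquots were heated for 3 min across 48°C-58°C, pooled, and extracted in PBS with 0.5% NP-40 at 4°C; soluble protein was the supernatant after 21,000xg for 90 min. Soluble protein was quantified by TMTpro 16plex LC-MS/MS with channel sums equalised, and reported as log2 fold change in thermal stability against DMSO controls, with values from duplicates.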
# UniProt Q53GQ0, sequence (Q53GQ0 whole entry, looked up): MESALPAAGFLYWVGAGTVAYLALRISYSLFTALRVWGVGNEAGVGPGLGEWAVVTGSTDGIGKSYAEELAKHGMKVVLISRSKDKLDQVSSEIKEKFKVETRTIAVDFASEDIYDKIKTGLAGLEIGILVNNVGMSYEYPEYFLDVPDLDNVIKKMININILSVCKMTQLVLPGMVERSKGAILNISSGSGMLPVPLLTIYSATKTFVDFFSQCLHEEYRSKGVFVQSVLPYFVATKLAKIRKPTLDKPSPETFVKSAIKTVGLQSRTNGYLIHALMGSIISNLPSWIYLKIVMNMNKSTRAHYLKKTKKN
# UniProt P52597, sequence (P52597 whole entry, looked up): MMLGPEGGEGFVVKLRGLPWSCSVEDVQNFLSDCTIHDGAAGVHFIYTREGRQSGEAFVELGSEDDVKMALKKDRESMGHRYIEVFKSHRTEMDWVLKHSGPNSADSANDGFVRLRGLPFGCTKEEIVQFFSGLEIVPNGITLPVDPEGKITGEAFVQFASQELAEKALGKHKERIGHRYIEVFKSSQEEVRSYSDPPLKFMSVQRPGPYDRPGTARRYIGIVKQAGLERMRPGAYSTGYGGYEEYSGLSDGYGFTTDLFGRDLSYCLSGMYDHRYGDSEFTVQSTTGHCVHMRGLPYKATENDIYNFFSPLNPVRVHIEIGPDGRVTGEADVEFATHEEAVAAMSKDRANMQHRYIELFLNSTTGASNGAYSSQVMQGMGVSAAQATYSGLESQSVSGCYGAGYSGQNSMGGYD
# UniProt P30519, sequence (P30519 whole entry, looked up): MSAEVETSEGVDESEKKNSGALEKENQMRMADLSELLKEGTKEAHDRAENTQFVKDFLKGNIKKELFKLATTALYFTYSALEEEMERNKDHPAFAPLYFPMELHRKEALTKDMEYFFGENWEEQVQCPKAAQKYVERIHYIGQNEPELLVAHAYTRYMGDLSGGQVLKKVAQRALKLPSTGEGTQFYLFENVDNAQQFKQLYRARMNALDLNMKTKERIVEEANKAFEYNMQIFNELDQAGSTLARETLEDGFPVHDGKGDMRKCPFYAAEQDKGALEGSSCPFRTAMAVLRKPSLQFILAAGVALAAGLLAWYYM
# UniProt O15228, sequence (O15228 whole entry, looked up): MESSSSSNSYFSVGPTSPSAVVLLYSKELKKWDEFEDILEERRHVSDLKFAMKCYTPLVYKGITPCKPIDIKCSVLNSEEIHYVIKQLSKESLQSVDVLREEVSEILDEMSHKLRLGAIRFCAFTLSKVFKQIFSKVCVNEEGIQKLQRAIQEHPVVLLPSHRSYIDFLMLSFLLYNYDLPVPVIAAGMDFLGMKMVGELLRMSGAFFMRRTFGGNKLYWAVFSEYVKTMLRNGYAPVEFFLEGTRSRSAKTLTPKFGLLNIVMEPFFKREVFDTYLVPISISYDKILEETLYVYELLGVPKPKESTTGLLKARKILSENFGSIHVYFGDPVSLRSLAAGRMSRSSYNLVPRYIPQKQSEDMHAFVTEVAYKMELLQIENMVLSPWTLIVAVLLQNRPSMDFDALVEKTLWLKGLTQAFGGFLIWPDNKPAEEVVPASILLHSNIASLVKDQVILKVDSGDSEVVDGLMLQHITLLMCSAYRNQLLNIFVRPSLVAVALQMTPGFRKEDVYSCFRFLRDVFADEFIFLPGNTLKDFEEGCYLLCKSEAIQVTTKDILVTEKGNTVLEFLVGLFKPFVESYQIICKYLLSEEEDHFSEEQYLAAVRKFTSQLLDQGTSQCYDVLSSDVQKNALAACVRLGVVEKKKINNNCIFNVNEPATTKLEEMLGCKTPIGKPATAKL
# UniProt Q02790, sequence (Q02790 whole entry, looked up): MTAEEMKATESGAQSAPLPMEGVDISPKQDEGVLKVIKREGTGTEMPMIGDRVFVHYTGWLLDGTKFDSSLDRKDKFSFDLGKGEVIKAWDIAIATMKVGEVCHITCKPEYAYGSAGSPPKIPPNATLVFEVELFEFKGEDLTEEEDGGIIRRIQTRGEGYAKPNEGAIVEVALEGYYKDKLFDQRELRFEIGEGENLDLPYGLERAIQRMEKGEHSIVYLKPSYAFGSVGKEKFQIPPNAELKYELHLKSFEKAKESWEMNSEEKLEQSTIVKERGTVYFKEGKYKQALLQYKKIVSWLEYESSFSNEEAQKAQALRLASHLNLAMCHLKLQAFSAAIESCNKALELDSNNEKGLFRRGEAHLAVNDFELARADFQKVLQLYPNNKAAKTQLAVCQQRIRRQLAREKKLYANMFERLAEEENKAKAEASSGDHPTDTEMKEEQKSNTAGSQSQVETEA
# UniProt P55084, sequence (P55084 whole entry, looked up): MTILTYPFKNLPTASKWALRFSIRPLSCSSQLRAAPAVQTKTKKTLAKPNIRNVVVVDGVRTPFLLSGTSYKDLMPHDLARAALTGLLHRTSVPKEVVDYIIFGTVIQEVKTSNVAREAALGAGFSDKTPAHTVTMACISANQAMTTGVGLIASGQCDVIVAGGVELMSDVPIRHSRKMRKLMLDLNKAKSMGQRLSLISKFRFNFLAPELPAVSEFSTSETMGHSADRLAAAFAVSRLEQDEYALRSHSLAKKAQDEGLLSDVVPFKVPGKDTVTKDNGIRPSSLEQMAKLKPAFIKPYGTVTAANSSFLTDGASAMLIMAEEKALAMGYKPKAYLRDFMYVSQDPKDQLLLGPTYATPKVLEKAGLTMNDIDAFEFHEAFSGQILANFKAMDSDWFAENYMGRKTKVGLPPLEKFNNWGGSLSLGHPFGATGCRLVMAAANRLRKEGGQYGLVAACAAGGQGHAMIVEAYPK
# UniProt Q5SSJ5, sequence (Q5SSJ5 whole entry, looked up): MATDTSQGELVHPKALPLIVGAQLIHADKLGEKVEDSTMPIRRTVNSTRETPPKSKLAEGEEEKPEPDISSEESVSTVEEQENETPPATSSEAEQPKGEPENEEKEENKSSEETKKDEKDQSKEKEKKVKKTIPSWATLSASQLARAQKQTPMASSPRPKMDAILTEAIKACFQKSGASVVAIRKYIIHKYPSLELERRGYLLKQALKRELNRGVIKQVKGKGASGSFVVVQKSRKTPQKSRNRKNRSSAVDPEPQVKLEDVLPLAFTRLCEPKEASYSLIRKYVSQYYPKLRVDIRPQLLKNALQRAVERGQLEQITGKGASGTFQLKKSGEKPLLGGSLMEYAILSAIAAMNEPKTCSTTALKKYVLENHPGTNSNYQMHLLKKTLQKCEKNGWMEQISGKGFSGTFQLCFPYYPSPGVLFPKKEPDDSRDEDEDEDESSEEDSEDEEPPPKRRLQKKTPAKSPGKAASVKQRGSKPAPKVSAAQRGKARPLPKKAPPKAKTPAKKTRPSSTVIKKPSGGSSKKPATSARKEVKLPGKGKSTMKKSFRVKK
# UniProt Q5JWF2, sequence (Q5JWF2 whole entry, looked up): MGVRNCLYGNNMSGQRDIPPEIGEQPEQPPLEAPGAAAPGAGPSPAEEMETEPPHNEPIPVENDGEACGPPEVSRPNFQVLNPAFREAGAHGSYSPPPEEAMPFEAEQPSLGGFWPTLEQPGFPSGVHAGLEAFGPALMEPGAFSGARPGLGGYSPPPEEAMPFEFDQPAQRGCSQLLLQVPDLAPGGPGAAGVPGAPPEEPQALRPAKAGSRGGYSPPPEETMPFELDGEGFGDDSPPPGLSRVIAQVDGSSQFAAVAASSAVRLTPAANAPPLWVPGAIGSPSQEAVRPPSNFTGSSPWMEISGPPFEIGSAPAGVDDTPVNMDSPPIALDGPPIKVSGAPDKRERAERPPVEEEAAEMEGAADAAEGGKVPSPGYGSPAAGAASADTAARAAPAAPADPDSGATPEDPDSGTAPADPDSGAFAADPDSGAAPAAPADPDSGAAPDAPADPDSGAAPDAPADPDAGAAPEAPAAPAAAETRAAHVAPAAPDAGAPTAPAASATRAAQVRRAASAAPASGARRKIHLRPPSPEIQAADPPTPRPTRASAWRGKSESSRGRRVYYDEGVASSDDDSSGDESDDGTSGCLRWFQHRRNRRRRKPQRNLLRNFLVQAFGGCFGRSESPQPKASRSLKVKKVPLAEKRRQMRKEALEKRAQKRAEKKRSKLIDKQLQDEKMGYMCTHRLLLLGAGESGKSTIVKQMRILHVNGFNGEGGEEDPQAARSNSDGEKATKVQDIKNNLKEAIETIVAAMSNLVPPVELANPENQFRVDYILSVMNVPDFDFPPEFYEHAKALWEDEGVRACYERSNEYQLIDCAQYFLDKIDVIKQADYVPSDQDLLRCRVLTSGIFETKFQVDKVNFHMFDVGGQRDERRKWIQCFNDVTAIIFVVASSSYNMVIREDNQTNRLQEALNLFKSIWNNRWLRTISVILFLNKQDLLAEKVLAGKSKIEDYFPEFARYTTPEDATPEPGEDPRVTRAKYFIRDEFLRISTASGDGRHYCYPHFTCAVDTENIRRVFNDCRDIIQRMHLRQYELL
# UniProt P22570, sequence (P22570 whole entry, looked up): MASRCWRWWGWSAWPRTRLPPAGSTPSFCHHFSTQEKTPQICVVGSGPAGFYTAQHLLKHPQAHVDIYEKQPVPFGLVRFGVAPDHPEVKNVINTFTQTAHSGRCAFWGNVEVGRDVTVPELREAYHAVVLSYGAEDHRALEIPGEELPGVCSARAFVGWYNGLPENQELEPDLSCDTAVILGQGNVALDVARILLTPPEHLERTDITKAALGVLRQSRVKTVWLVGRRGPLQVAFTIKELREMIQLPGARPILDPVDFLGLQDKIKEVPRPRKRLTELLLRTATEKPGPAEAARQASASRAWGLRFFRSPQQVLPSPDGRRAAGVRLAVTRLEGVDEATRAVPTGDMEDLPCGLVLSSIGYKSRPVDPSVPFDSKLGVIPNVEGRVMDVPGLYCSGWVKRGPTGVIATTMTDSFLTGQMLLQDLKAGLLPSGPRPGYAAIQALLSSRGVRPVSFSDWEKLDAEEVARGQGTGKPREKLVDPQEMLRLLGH
# UniProt P02008, sequence (P02008 whole entry, looked up): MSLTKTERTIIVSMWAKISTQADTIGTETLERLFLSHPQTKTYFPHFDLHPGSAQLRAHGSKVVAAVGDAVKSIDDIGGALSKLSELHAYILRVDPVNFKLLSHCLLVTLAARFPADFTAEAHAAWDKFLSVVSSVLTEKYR
row,Target,log2 fold change
1,HADHB (UniProt P55084),-0.326
2,GDPD1 (UniProt Q8N9F7),0.044
3,HBZ (UniProt P02008),-0.005
4,FNTA (UniProt P49354),0.081
5,FUBP3 (UniProt Q96I24),-0.054
6,FAM91A1 (UniProt Q658Y4),-0.025
7,GTF3C4 (UniProt Q9UKN8),-0.051
8,HSPA8 (UniProt E9PK54),0.015
9,GNPAT (UniProt O15228),-0.017
10,GTF2A2 (UniProt P52657),-0.002
11,HBA1 (UniProt P69905),-0.03
12,GDI1 (UniProt P31150),-0.027
13,HMOX2 (UniProt P30519),-0.092
14,HMGN2 (UniProt P05204),0.121
15,GYG1 (UniProt P46976),-0.29
16,FKBP3 (UniProt Q00688),0.016
17,HEATR5B (UniProt Q9P2D3),0.014
18,FKBP4 (UniProt Q02790),-0.006

row,Target,log2 fold change
1,H2AFX (UniProt P16104),0.044
2,GUSB (UniProt P08236),-0.075
3,HDAC6 (UniProt Q9UBN7),-0.03
4,FBXO42 (UniProt Q6P3S6),-0.108
5,HP1BP3 (UniProt Q5SSJ5),0.051
6,GEMIN5 (UniProt Q8TEQ6),-0.155
7,HSD17B12 (UniProt Q53GQ0),-0.127
8,HNRNPF (UniProt P52597),-0.1
9,GALNT2 (UniProt Q10471),-0.006
10,IFT80 isoform 3 (UniProt Q9P2H3),-0.073
11,GEMIN6 (UniProt Q8WXD5),0.016
12,FDPS (UniProt P14324),-0.096
13,GNAS (UniProt Q5JWF2),-0.059
14,GOPC (UniProt Q9HD26),0.03
15,FDXR isoform 7 (UniProt P22570),-0.086
16,HECTD1 (UniProt Q9ULT8),0.001
17,GLUL (UniProt P15104),-0.049

# Compound: CC(C)(C)Cn1c(N)nc2ccc(-c3[nH]c(C(C)(C)C)nc3-c3ccc(F)cc3)nc21 [ralimetinib]
# Assay: as above
# Outline: as §1
row,Target,log2 fold change
1,HADHB (UniProt P55084),0.068
2,GDPD1 (UniProt Q8N9F7),0.066
3,HBZ (UniProt P02008),-0.052
4,FNTA (UniProt P49354),-0.05
5,FUBP3 (UniProt Q96I24),0.023
6,FAM91A1 (UniProt Q658Y4),0.076
7,GTF3C4 (UniProt Q9UKN8),-0.045
8,HSPA8 (UniProt E9PK54),-0.161
9,GNPAT (UniProt O15228),0.02
10,GTF2A2 (UniProt P52657),-0.078
11,HBA1 (UniProt P69905),-0.037
12,GDI1 (UniProt P31150),-0.057
13,HMOX2 (UniProt P30519),0.081
14,HMGN2 (UniProt P05204),-0.024
15,GYG1 (UniProt P46976),0.176
16,FKBP3 (UniProt Q00688),0.001
17,HEATR5B (UniProt Q9P2D3),0.04
18,FKBP4 (UniProt Q02790),-0.016

row,Target,log2 fold change
1,H2AFX (UniProt P16104),0.193
2,GUSB (UniProt P08236),-0.013
3,HDAC6 (UniProt Q9UBN7),0.034
4,FBXO42 (UniProt Q6P3S6),-0.064
5,HP1BP3 (UniProt Q5SSJ5),0.089
6,GEMIN5 (UniProt Q8TEQ6),0.034
7,HSD17B12 (UniProt Q53GQ0),-0.037
8,HNRNPF (UniProt P52597),0.098
9,GALNT2 (UniProt Q10471),0.014
10,IFT80 isoform 3 (UniProt Q9P2H3),-0.02
11,GEMIN6 (UniProt Q8WXD5),0.188
12,FDPS (UniProt P14324),0.048
13,GNAS (UniProt Q5JWF2),0.009
14,GOPC (UniProt Q9HD26),0.259
15,FDXR isoform 7 (UniProt P22570),-0.015
16,HECTD1 (UniProt Q9ULT8),0.054
17,GLUL (UniProt P15104),-0.02

# Compound: CC(C)(O)CC(=O)NCCn1ccc2ncnc(Nc3ccc(Oc4cccc(C(F)(F)F)c4)c(Cl)c3)c21
# Assay: as above
# Outline: as §1
row,Target,log2 fold change
1,HADHB (UniProt P55084),-0.155
2,GDPD1 (UniProt Q8N9F7),-0.03
3,HBZ (UniProt P02008),-0.042
4,FNTA (UniProt P49354),-0.023
5,FUBP3 (UniProt Q96I24),-0.083
6,FAM91A1 (UniProt Q658Y4),-0.198
7,GTF3C4 (UniProt Q9UKN8),0.035
8,HSPA8 (UniProt E9PK54),0.058
9,GNPAT (UniProt O15228),-0.053
10,GTF2A2 (UniProt P52657),-0.026
11,HBA1 (UniProt P69905),-0.035
12,GDI1 (UniProt P31150),0.009
13,HMOX2 (UniProt P30519),0.031
14,HMGN2 (UniProt P05204),0.29
15,GYG1 (UniProt P46976),0.029
16,FKBP3 (UniProt Q00688),-0.028
17,HEATR5B (UniProt Q9P2D3),-0.021
18,FKBP4 (UniProt Q02790),-0.036

row,Target,log2 fold change
1,H2AFX (UniProt P16104),0.036
2,GUSB (UniProt P08236),0.011
3,HDAC6 (UniProt Q9UBN7),-0.023
4,FBXO42 (UniProt Q6P3S6),-0.093
5,HP1BP3 (UniProt Q5SSJ5),-0.013
6,GEMIN5 (UniProt Q8TEQ6),-0.049
7,HSD17B12 (UniProt Q53GQ0),0.289 (active)
8,HNRNPF (UniProt P52597),-0.086
9,GALNT2 (UniProt Q10471),0.027
10,IFT80 isoform 3 (UniProt Q9P2H3),-0.118
11,GEMIN6 (UniProt Q8WXD5),-0.03
12,FDPS (UniProt P14324),-0.319
13,GNAS (UniProt Q5JWF2),0.022
14,GOPC (UniProt Q9HD26),-0.04
15,FDXR isoform 7 (UniProt P22570),-0.27 (active)
16,HECTD1 (UniProt Q9ULT8),-0.048
17,GLUL (UniProt P15104),0.018
